The target of experiment [1] is ATP-dependent translocase ABCB1 (Homo sapiens) (UniProt P08183). In words: MDR1 (ABCB1) efflux transporter inhibition, cell-based (AID 377; in the data active = fluorescence slope change above about 50%). The following applies: MDR1-expressing cells, fluorescent substrate accumulation slope; stronger effect = higher value; concentration not given here.
Experiment [2] is described as follows: polyglutamine-triggered caspase-3 activation inhibitors, cell-based (AID 1583). The following applies: polyglutamine-induced caspase-3 activation, cell assay; stronger effect = higher value;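 tested at 10 µM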.
Experiment [3] in a line: rescue of polyQ-huntingtin neuronal dysfunction in worms, whole organism, C. elegans mechanosensory neurons, N-terminal huntingtin (AID 1599). The following applies: touch response, stronger effect = higher value.
The nature of experiment [4]: enhancers of glutamate uptake in motor neurons, MN-1 cell line (AID 1612).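 Also: tested at 1 µM final; 0% = mean of DMSO vehicle wells on each plate; positive means more glutamate uptake than control and negative means less.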 Conditions: MN-1 motor neuron cells, stronger effect = higher value.
The nature of experiment [5]: reducers of polyQ inclusions in PC12 cells, cell-based, NGF-treated PC12, GFPQ80 (AID 1614).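 Also: lower means fewer inclusions and 0 means no inclusions at all.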 Conditions: PC12 NGF-treated GFP-polyQ80 inclusion reduction.
The nature of experiment [6]: suppressors of polyglutamine aggregation in yeast, 75Q-TubH (AID 1616). The following applies: S. cerevisiae 75Q-TubH polyglutamine aggregation suppression; stronger effect = higher value.
Experiment [7] is described as follows: circadian clock period modulators, cell-based, LOPAC library, luminescence reporter (AID 2774).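 Also: values are relative to mean of DMSO wells on each plate.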 The following applies: circadian reporter cells, at 7 µM, actives lie on both sides.
Experiment [8] in a line: hESC survival regulators, cell-based (AID 493140).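 Also: cells exposed to compounds for four days before counting.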 Conditions: human embryonic stem cell survival screen; stronger effect = higher value.
The subject of experiment [9] is Aerobactin synthetase IucA (Klebsiella pneumoniae, hypervirulent). In words: IucA enzyme inhibition, biochemical, LOPAC library, absorbance readout (AID 1346212).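 Also: 100% = no compound wells and 0% = no enzyme wells.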 Conditions: IucA enzyme assay, absorbance (OD) readout; stronger effect = lower value;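 tested at 8 µM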.
Experiment [10] concerns Hepatitis C virus NS3 helicase. Nature of the experiment: HCV NS3 helicase inhibitors, primary screen, biochemical, fluorescence polarization, LOPAC1280 library (AID 687035; in the data active = inhibition above about 37%). Conditions: Purified HCV NS3 helicase, Cy5-dT15 ssDNA binding fluorescence polarization; stronger effect = higher value; concentration not given here. (In general: Fluorescence polarisation rises when a labelled molecule tumbles more slowly, as on binding a larger partner.)

Experiment [11] is described as follows: Cy5 fluorescence quenching or enhancement artefacts, artefact control for HCV NS3 helicase inhibitor project, biochemical, LOPAC1280 (AID 687037). Conditions: Cy5-DNA-NS3h complex fluorescence interference counterscreen. In general terms: Counterscreens check selectivity or assay interference.
Experiment [12] can be described thus: phospholipid biosynthesis inhibitors in animal cells, primary screen, cell-based, LOPAC library, screen 4 (AID 1347384). Conditions: phospholipid biosynthesis inhibition screen, at 10 µM.
Experiment [13] in a line: Cy5 fluorescence interference with SSB-bound oligo, artefact control for HCV NS3 helicase inhibitor project, biochemical, NIH Clinical Collection, E. coli SSB (AID 743268).
For experiment [14], the system named is Hepatitis C virus NS3 helicase. In words: HCV NS3 helicase inhibitors, primary screen, biochemical, fluorescence polarization, NIH Clinical Collection (AID 743270). Conditions: NS3 helicase binding to Cy5-dT15 DNA, stronger effect = higher value, concentration not given here.
Experiment [15] is described as follows: modulation of C. elegans fzo-1 (AID 1259413).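 Also: fzo-1 mutant C. elegans worms in liquid wells.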 The following applies: C. elegans fzo-1 modulator screen, mean read-out; stronger effect = higher value.
Another experiment relates to F380Y. Nature of the experiment: modulators of BK channel variants, profiling panel, selectivity assay, cell-based, U2OS BacMam, thallium flux, beta subunits (AID 1259406;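 active = thallium flux through the channel raised or lowered by more than 3 SD from vehicle-only wells, actives on both sides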;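 also: initial slope of Thallos dye fluorescence rise after thallium is added; log ratio against the mean of 0.3% DMSO vehicle wells on the same plate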). Conditions: at 30 µM.
In the next experiment the test system is F380Y/beta2Delta. The experiment is described as above. Conditions: at 30 µM.
The subject of a further experiment is R275C. Described as above. Conditions: at 30 µM.
For a further experiment, the system named is R275C/beta1. The description is as above. The following applies: at 30 µM.
A further experiment concerns R275C/beta2Delta. The description is as above. The following applies: at 30 µM.

Results filed as inconclusive are left out. For some assays here: Results with a measured potency or affinity are listed apart. Calls of active or inactive are those of the source. Unless noted, no rule for the calls is given here.

By inhibition is commonly meant the drop in the measured response relative to a control, in per cent. As usually defined, the remaining activity is the signal under treatment as a percentage of the control signal.

Sequence of ATP-dependent translocase ABCB1 (Homo sapiens) (P08183 whole entry, looked up): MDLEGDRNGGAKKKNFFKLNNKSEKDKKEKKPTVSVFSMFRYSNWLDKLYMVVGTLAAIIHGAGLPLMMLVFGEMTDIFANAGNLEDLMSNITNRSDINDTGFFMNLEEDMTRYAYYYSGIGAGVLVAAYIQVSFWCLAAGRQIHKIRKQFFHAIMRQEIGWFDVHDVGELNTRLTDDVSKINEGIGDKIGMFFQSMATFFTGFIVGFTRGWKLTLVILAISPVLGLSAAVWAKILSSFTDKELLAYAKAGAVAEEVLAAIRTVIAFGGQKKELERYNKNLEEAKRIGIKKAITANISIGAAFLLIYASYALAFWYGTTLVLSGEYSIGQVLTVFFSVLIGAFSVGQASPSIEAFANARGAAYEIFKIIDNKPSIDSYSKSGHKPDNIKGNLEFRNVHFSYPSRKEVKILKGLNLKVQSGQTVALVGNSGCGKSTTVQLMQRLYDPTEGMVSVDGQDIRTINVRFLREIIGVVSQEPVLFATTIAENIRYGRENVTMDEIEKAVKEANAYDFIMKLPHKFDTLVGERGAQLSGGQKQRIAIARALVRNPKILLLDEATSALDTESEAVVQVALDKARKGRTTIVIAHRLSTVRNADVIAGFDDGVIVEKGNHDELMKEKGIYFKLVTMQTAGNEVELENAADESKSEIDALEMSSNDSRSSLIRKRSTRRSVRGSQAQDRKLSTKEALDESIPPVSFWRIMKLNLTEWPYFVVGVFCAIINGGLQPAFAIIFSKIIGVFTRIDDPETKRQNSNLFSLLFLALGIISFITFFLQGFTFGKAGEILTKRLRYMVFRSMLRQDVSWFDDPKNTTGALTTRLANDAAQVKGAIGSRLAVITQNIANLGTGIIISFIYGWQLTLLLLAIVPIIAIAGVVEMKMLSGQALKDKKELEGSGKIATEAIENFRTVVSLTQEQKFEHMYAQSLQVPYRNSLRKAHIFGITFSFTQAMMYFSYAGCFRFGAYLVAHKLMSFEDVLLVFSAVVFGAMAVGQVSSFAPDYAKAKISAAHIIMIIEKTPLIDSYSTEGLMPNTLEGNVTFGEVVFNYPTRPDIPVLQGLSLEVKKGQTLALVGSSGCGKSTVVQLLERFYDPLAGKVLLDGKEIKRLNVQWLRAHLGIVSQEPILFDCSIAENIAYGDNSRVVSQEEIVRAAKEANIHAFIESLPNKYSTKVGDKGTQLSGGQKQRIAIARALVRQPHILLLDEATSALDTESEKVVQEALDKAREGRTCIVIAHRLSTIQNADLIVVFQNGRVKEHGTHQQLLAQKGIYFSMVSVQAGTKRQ

As for `c1ccc2nc(N3CCNCC3)ccc2c1`, the fluorescence slope change in [1] is 25.1% (inactive). Further, in [2], the inhibition is -24.6%. In experiment [3], this compound came in with a rescue above control of -5.3. In addition, the glutamate uptake change in [4] is -14.6%. The inclusion score in [5] was 2. The same compound had an aggregation suppression score in [6] of 1.33. Besides, in [7], the period change is -0.04 h (inactive). Further, in experiment [8], the survival was 8.75 (inactive). The remaining activity in experiment [9] was 114% (inactive).
For the compound `O=C(O)c1nn(Cc2ccc(Cl)cc2Cl)c2ccccc12`, in experiment [7], the period change is -0.065 h (inactive). For the same compound, the inhibition in experiment [10] was -4% (inactive). Also, in experiment [11], the fluorescence ratio (interference) is 1 (inactive). For the same compound, the remaining activity in experiment [9] was 110% (inactive). Moreover, the compound was called inactive in experiment [12].
In the case of `CN(C)[C@@H]1C(=O)C(C(N)=O)=C(O)[C@@]2(O)C(=O)C3=C(O)c4c(O)cccc4[C@@](C)(O)[C@H]3[C@H](O)[C@@H]12`, the fluorescence slope change in experiment [1] is 60.8% (active). In addition, the inhibition in [2] is -0.04%; in [14] it was -4.09% (inactive). In experiment [3], this compound displayed a rescue above control of -1.64. Moreover, the glutamate uptake change in experiment [4] is -6.56%. In addition, the inclusion score in [5] was determined as 1. The aggregation suppression score in [6] is 0.502. Further, the survival in experiment [8] is 14.3 (inactive). The fluorescence ratio in experiment [13] is 1.03 (inactive). The mean signal in experiment [15] was 260 (inactive). Further, the log fold change Tl+ flux in the experiment with F380Y was 0.018 (inactive); in the experiment with F380Y/beta2Delta, -0.0529 (inactive); in the experiment on R275C, -0.057 (inactive); in the experiment with R275C/beta1, 0.0468 (inactive); in the experiment with R275C/beta2Delta, -0.0649 (inactive).
`CCCC(C)(COC(N)=O)COC(=O)NC(C)C` (stereo not drawn): the fluorescence slope change in experiment [1] was 52.8% (active). The inhibition in [2] was 17.5%; in experiment [10], -1% (inactive); in [14], -6.82% (inactive). Besides, the rescue above control in experiment [3] was found to be 0.33. Further, the glutamate uptake change in experiment [4] is 3.53%. In experiment [5], this compound displayed an inclusion score of 2. For the same compound, the aggregation suppression score in [6] stood at 1.4. Also, the period change in [7] was 0.065 h (inactive). In addition, the survival in experiment [8] is 11.2 (inactive). For the same compound, in [11], the fluorescence ratio (interference) was 1 (inactive). The fluorescence ratio in experiment [13] is 1.01 (inactive). In experiment [15], the mean signal is 258 (inactive). In addition, the remaining activity in experiment [9] is 106% (inactive). Besides, the log fold change Tl+ flux is 0.0133 (inactive) in the experiment with F380Y; -0.0375 (inactive) with F380Y/beta2Delta; 0.0157 (inactive) with R275C; 0.044 (inactive) in the experiment on R275C/beta1; 0.0245 (inactive) in the experiment with R275C/beta2Delta.
In the case of `O=P1(N(CCCl)CCCl)NCCCO1` (stereo not drawn), the inhibition was -14.8% in [2], -3% (inactive) in experiment [10] and -4.09% (inactive) in experiment [14]. Moreover, the rescue above control in experiment [3] was -5.6. In addition, the glutamate uptake change in experiment [4] was -7.13%. This compound had an inclusion score in experiment [5] of 2. In experiment [6], this compound had an aggregation suppression score of 1.14. Further, the period change in [7] is 0.185 h (inactive). Also, the fluorescence ratio (interference) in experiment [11] was 1 (inactive). Besides, the fluorescence ratio in experiment [13] is 1.07 (inactive). Moreover, the mean signal in experiment [15] was 262 (inactive). Further, in experiment [9], the remaining activity was 112% (inactive). Also, the outcome in experiment [12] was inactive. Besides, the log fold change Tl+ flux was -0.0772 (inactive) in the experiment with F380Y; -0.037 (inactive) with F380Y/beta2Delta; -0.0233 (inactive) in the experiment with R275C; 0.00892 (inactive) in the experiment on R275C/beta1; -0.0421 (inactive) in the experiment with R275C/beta2Delta.
For the compound `O=C(O)CCCc1ccc(N(CCCl)CCCl)cc1`, the inhibition in experiment [2] was 25.6%; in experiment [10] it was -3% (inactive); in [14], -5% (inactive). Further, in [3], the rescue above control is -3.71. In addition, the glutamate uptake change in experiment [4] was -0.49%. The same compound registered an aggregation suppression score in [6] of 0.0151. Besides, the period change in experiment [7] is -0.09 h (inactive). In addition, in experiment [8], the survival was 4.5 (inactive). Also, the fluorescence ratio (interference) in [11] was 1 (inactive). Besides, the fluorescence ratio in experiment [13] was 1.06 (inactive). Also, in experiment [15], the mean signal is 236 (inactive). Also, the remaining activity in experiment [9] was 115% (inactive). Also, the log fold change Tl+ flux was -0.0169 (inactive) in the experiment on F380Y; 0.0059 (inactive) with F380Y/beta2Delta; -0.0229 (inactive) in the experiment on R275C; -0.022 (inactive) with R275C/beta1; 0.041 (inactive) with R275C/beta2Delta.

Source of the values: PubChem BioAssay.
